# IL1B secr inh: blocks inflammasome-driven IL-1 beta release. THP-1 LPS/ATP IL-1B secretion, AlphaLISA, 16 h; stronger effect = lower value. activity change, % at 57.5 µM. 4.7% of 360,000 active; in the data active means activity change below about -50%; inconclusive means mostly about -30% to -49%
#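 THP-1 cells pretreated 1 hr with compounds (up to 57.5 uM final), then stimulated with LPS (250 ng/mL final) plus ATP (1.25 mM final); secreted IL-1B measured by AlphaLISA after 16 hr, decreased signal indicating inhibition.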
# HT1080 IDH1KD tx: toxicity to HT-1080 IDH1 knockdown cells (counter line); HT-1080 IDH1 knockdown viability, ATP luminescence, 48 h; Potency, µM (highest dose often 46.1 µM), inactives show top-dose activity, negative = toxicity, usual class: cytotoxic; 2% of 360,000 active; AID 686971;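 further: potency means the concentration at half of the fitted maximal effect; 0% = DMSO wells and -100% = cell-free medium wells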
#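 Viability of IDH1-knockdown HT-1080 fibrosarcoma cells was assessed by CellTiter-Glo after 48 h at 37 °C with titrated compound; concentration-effect curves were classified by fit quality and response size.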
# TDP1 cell CPT: DT40-hTDP1 cell growth loss with CPT. chicken DT40 Tdp1-/-;hTDP1 cells + 20 nM CPT, ATP luminescence, 48 h. Potency, µM (highest dose often 46.2 µM), without a hit: top-dose activity change, negative = growth inhibition, usual class: inhibitors. 12% of 420,000 active. AID 686979; further: potency means the concentration at half of the fitted maximal effect; nearly all actives have a fitted effect of over 55% in size
#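 Cell growth measured by CellTiter-Glo luminescence after a minimum 48 h, 37 C compound exposure with 20 nM CPT in Tdp1-knockout DT40 cells stably expressing hTDP1, seeded 400/well; qHTS titration format.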
# ELG1 repair inh: inhibitors of ELG1-dependent DNA repair in HEK293T cells | AID 504467 | Potency, µM (highest dose often 46.1 µM), without a hit: at the top dose activity change, negative = inhibition, hits mostly inhibitors | 2.3% of 330,000 active | HEK293T ELG1-luciferase reporter, luminescence, 16 h; DNA damage induced by 5-fluorouridine; further: potency means the concentration at half of the fitted maximal effect; nearly all actives have a fitted effect of over 55% in size
#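 HEK293T cells expressing luciferase-tagged ELG1 (2,000/well) received 5-Fluorouridine plus compound or DMSO for 16 hr at 37 °C. Luciferase was read by ONE-Glo luminescence after 30 min at room temperature.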
# TDP1 cell noCPT: qHTS for Inhibitors of human tyrosyl-DNA phosphodiesterase 1 (TDP1): qHTS in cells in absence of CPT | 15% of 420,000 active | Potency, µM (titrated, usually from 46.2 µM), inactives show at the top dose activity change, negative = growth inhibition, most hits filed as inhibitors | DT40 Tdp1-/- hTDP1 cells, no CPT, ATP luminescence, 48 h; further: potency means the concentration at half of the fitted maximal effect; nearly all actives have a fitted effect of over 55% in size
#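 Camptothecin absent (DMSO only). Human TDP1-complemented DT40 knockout cells, 400 cells/well, 37 °C for minimum 48 hr; ATP measured via CellTiter-Glo, 30 min dark incubation, luminescence.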
# HT1080-NT tox: kills 2HG-producing HT-1080-NT fibrosarcoma cells; HT-1080-NT fibrosarcoma viability, CellTiter-Glo ATP luminescence, 48 h; Potency, µM (titrated, usually from 46.1 µM), inactives show at the highest dose activity, negative = less viability, actives largely listed as cytotoxic; 1.6% of 360,000 active; AID 686970;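 further: NT is the 2HG producing partner of a matched IDH1 knockdown line; potency means the concentration at half of the fitted maximal effect; 0% = DMSO-treated cells and -100% = media-only wells without cells; nearly all actives have a fitted effect of over 55% in size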
#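 Viability of the 2HG-overproducing fibrosarcoma line after 48 hours of compound exposure at 37 degrees C was determined by luminescence with CellTiter-Glo, and concentration-effect curves were then fitted and categorized.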
# Starred values were filed as active, the others as inactive; ? = inconclusive; . = no result shown; ! = not active in a repeat; [ ] = another dose, or the depositor's remark. A selection: hits, their analogues and other compounds. The true share with any hit is near 19%. Unless noted, the call rests on the fitted dose curve; in most records, active means well fitted curve in the direction sought with a large enough effect; inconclusive means small, poorly fitted or top-dose-only effect, or another doubt; inactive means no such curve, though single readings can be large; an effect the other way counts as inactive or inconclusive. Unless noted, on the % scale 0 is the no-effect control and ±100 the full control effect.
SMILES,IL1B secr inh,HT1080 IDH1KD tx,TDP1 cell CPT,ELG1 repair inh,TDP1 cell noCPT,HT1080-NT tox
CCn1c(C)c(C)c2cc(C(=O)N3CCN(c4ccccc4)CC3)ccc21,7,-10%,18µM*,-2%,?,0%
COc1ccc(OC)c(NC(=O)CSc2cn(CC(=O)N3CCCCCC3)c3ccccc23)c1,.,.,?,.,21µM*,.
COc1ccc2c(c1)CCc1cnc(-n3ncc(C(=O)NCCCN4CCOCC4)c3C)nc1-2,.,.,-2%[9.04 µM],.,?,.
Cc1cc(C)c(NC(=O)c2cc(CN3CCOCC3)on2)c(C)c1,.,.,-2%,.,0%,.
COc1cccc(C(c2nnnn2C2CCCC2)N2CCN(C/C=C/c3ccccc3)CC2)c1OC (stereo not given),-16,?,?,.,?,?
S=C(NCc1ccc2c(c1)OCO2)NC1CC1,-8,-5%,0%,1%,-3%,-8%
CCOC(=O)[C@]12CCCC=C1N(Cc1ccccc1)C(=O)[C@H](CC(=O)NCCc1ccccc1OC)C2,-22,-30%,?,.,13µM*,-28%
COc1ccc(CNC(=O)COC(=O)c2ccc(OCC3CCCO3)cc2)cc1 (stereo not given),31,?,?,-23%,?,?
COc1cccc(-c2cc3nc4c(c(N5CCC6(CC5)OCCO6)n3n2)CCC4)c1,-2,12%,18µM*,?,26µM*,6%
O=C(Nc1ccccc1F)c1nc(S(=O)(=O)Cc2ccccc2F)ncc1Cl,.,.,1.3µM*,.,0.92µM*,.
Cc1nc(N2CCOCC2)c2cc(-c3ccccc3)sc2n1,?,-1%,?,?,18µM*,-23%
COc1cc2c(cc1NC(=O)CSc1nc3cc(Cl)ccc3s1)oc1ccccc12,24,3%,?,-16%,12µM*,7%
N=c1c2c(-c3ccccc3)c(-c3ccccc3)n(Cc3ccco3)c2ncn1CCN1CCOCC1,-81*,?,?,-11%,?,?
O=C(CSc1nnc(-c2ccc(O)cc2)n1Cc1ccccc1)NNC(=O)c1ccc(Br)cc1,-66*,-5%,-3%,-3%,1%,-7%
CCCNS(=O)(=O)c1ccc(OCC(=O)NCC2CCCO2)cc1 (stereo not given),-9,12%,8%,12%,-6%,4%
C#CC(=O)N(c1cc(OC)ccc1OC)C(C(=O)NC1CCCC1)c1cccs1 (stereo not given),-120*,0.73µM*,2.3µM*,23µM*,2.1µM*,0.073µM*
COc1ccc(-c2cc(CCCC(=O)NCCc3ccccc3)no2)cc1,8,-7%,?,?,?,-4%
Cc1ccc(C(=O)CSc2nnc(-c3ccccc3)n2-c2ccccc2)o1,-6,7%,11µM*,?,10µM*,13%
COc1ccc(OC)c(/C=C/C(=O)OCC(=O)NCc2cccs2)c1,18,1%,-10%,-10%,-4%,7%
O=C(O)COCCN1CCN(C(c2ccccc2)c2ccc(Cl)cc2)CC1 (stereo not given),1,3%,?,-6%,15µM*!,-6%
C=CCn1c(SCC(=O)Nc2ccccc2C)nc2sc(C)c(C)c2c1=O,6,-21%,-26%,-12%,?,-3%
O=C(c1cnc2n(c1=O)CCS2)N(c1ccccc1)C1CCCCC1,36,5%,?,-18%,?,3%
Cc1cc(-c2ccc(C(C)C)c(S(=O)(=O)N3CCC(C)CC3)c2)on1,13,?,26µM*,?,18µM*,?
O=C(NCN1CCN(c2ccccc2F)CC1)c1ccccc1,-14,2%,-14%,5%,-1%,0%
CC1=C(C)CC2C(C1)C(=O)c1ccc(Br)cc1S2(=O)=O (stereo not given),4,15%,-3%,15%,-21%,17%
O=C(/C=C/c1ccco1)Nc1ccc(N2CCCC2)cc1,-2,21%,0%,?,-10%,13%

# Screening data from PubChem.
